Measurements published in PubChem BioAssay (Tox21).
“And” between values parts separate entries of the source, which are not always exact repeats. Equal values may be shown once. Inconclusive results are not listed. A structure can be active in one record and inactive in another. The source made the active and inactive calls. Unless noted, the call rests on the fitted dose curve; in most records, active means well fitted curve in the direction sought with a large enough effect in the repeat runs; inconclusive means weak or mixed curves; inactive means no such curve, though single readings can be large; an effect the other way counts as inactive or inconclusive.

What was measured:
[1] = qHTS assay to identify small molecule agonists of the peroxisome proliferator-activated receptor delta (PPARd) signaling pathway - cell viability counter screen (AID 743211); further: nearly all actives have a fitted effect of over 55% in size; further: potency means the concentration at half of the fitted maximal effect
In short: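 Following 5 h plating at 37 C and 5% CO2, PPARd UAS-bla HEK293H cells took up test compounds for 17 h. Viability was quantified by luminescence 30 min after CellTiter-Glo addition at room temperature.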

[2] = qHTS assay to identify small molecule antagonists of the peroxisome proliferator-activated receptor delta (PPARd) signaling pathway - cell viability counter screen (AID 743213); further: nearly all actives have a fitted effect of over 50% in size; further: potency means the concentration at half of the fitted maximal effect
In short: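 Viability counter-screen, qHTS format: PPARd-bla HEK293H, L165041 300 nM final, 17 h compound exposure at 37 C, CellTiter-Glo luminescence after 30 min RT.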

[3] = qHTS assay to identify small molecule agonists of the farnesoid-X-receptor (FXR) signaling pathway - cell viability counter screen (AID 743218); further: nearly all actives have a fitted effect of over 45% in size; further: potency means the concentration at half of the fitted maximal effect
In short: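 FXR-UAS-bla HEK 293T cells exposed to compounds for 16 h at 37C. Cytotoxicity read in the same wells by CellTiter-Glo luminescence after 30 min at room temperature, following the beta-lactamase FRET read.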

[4] = qHTS assay to identify small molecule antagonists of the farnesoid-X-receptor (FXR) signaling pathway - cell viability counter screen (AID 743221; active means well fitted cell-killing curve with a large enough effect in the repeat runs, not every such curve was filed as active; further: nearly all actives have a fitted effect of over 50% in size; further: potency means the concentration at half of the fitted maximal effect)
In short: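 Compound effects on cell number were measured as CellTiter-Glo luminescence in HEK 293T cells expressing FXR-UAS-bla, after 16 h at 37 C with 50 uM CDCA (final).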

[5] = target: Vitamin D3 receptor (Homo sapiens) (UniProt P11473); assay: qHTS assay to identify small molecule agonists of the vitamin D receptor (VDR) signaling pathway (AID 743222; calls by dose curve; further: on the % scale 0 is the no-effect control and ±100 the full control effect)
In short: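 VDR-bla cells plated 4 h at 37 C, then exposed to compounds for 16 h at 37 C. Beta-lactamase reporter activity measured by fluorescence after 2 h room-temperature loading with LiveBLAzer B/G FRET substrate.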

[6] = qHTS assay to identify small molecule agonists of the vitamin D receptor (VDR) signaling pathway - cell viability counter screen (AID 743224); further: nearly all actives have a fitted effect of over 50% in size; further: potency means the concentration at half of the fitted maximal effect
In short: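 VDR-bla cells, 4 h after plating, exposed to compounds for 16 h at 37C; viability then read in the same wells as CellTiter-Glo luminescence after 30 min at room temperature, following the bla FRET read.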

[7] = qHTS assay to identify small molecule agonists of the endoplasmic reticulum stress response signaling pathway (AID 1159516; active means well fitted activation curve with a large enough effect in the signal ratio in the repeat runs, not every such curve was filed as active; the % refers to the signal ratio; further: on the % scale 0 is the no-effect control and ±100 the full control effect)
In short: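 CellSensor ESRE-bla HeLa cells, 1,500 per well, plated overnight, then exposed to compounds for 5 hr at 37 C. Beta-lactamase reporter read with LiveBLAzer B/G FRET substrate after 2 hr at room temperature, 405 nm excitation, 460 and 530 nm emission.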

[8] = qHTS assay to identify small molecule agonists of the endoplasmic reticulum stress response signaling pathway - cell viability counter screen (AID 1159517; calls by dose curve;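 further: HeLa cells carrying an ER stress response element beta-lactamase reporter; series mostly up to about 61 µM; on the % scale 0 is the no-effect control and ±100 the full control effect; nearly all actives have a fitted effect of over 50% in size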)
In short: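 Counter-screen wells were identical to the reporter wells. Cells were plated at 1,500 per well and dosed for 5 hr, then read for luminescence 30 min after CellTiter-Glo addition.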

[9] = qHTS assay to identify small molecule antagonists of the retinoid-related orphan receptor gamma (ROR-gamma) signaling pathway - cell viability counter screen (AID 1159520); further: nearly all actives have a fitted effect of over 50% in size; further: potency means the concentration at half of the fitted maximal effect
In short: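 Tet-on ROR gamma CHO cells were given compounds for 2 hr, then doxycycline hyclate at 1 uM final, and incubated 16 hr at 37 C. Viability was measured as ATP content by CellTiter-Glo luminescence.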

[10] = qHTS assay to identify small molecule agonists of the AP-1 signaling pathway - cell viability counter screen (AID 1159525; calls by dose curve; further: nearly all actives have a fitted effect of over 55% in size)
In short: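 AP-1-bla ME-180 cells in Opti-MEM with 0.5% dialyzed FBS, compound exposure 5 h at 37 C in 15-point titration. Viability read in the same wells as ATP content by CellTiter-Glo luminescence, normalised to tetra-n-octylammonium bromide and DMSO controls.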

[11] = target: Peroxisome proliferator-activated receptor delta (Homo sapiens) (UniProt Q03181); assay: qHTS assay to identify small molecule antagonists of the peroxisome proliferator-activated receptor delta (PPARd) signaling pathway (AID 743215; active means well fitted inhibition curve with a large enough effect in the signal ratio in the repeat runs, not every such curve was filed as active; the % refers to the signal ratio;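 further: cells stimulated with agonist L165041 at 300 nM final during compound exposure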; further: potency means the concentration at half of the fitted maximal effect)
In short: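 PPARd-bla HEK293H cells (UAS-bla reporter) preincubated 5 h, then given compound plus 300 nM final L165041 agonist for 17 h at 37 C. Beta-lactamase activity read by LiveBLAzer B/G FRET substrate fluorescence after 2 h at room temperature.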

[12] = target: Nuclear receptor ROR-gamma (Homo sapiens) (UniProt P51449); assay: qHTS assay to identify small molecule antagonists of the retinoid-related orphan receptor gamma (ROR-gamma) signaling pathway (AID 1159521; further: nearly all actives have a fitted effect of over 50% in size; further: potency means the concentration at half of the fitted maximal effect)
In short: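 Screening format: cell-based luciferase reporter in CHO cells with doxycycline-inducible RORγ. Compound pre-exposure lasts 2 h, doxycycline is 1 uM final, induction runs 16 h at 37 C, and ONE-Glo luminescence is read.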

[13] = target: Bile acid receptor (Homo sapiens) (UniProt Q96RI1); assay: qHTS assay to identify small molecule antagonists of the farnesoid-X-receptor (FXR) signaling pathway (AID 743217; active means well fitted inhibition curve with a large enough effect in the signal ratio in the repeat runs, not every such curve was filed as active; the % refers to the signal ratio; further: on the % scale 0 is the no-effect control and ±100 the full control effect)
In short: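 FXR-UAS-bla HEK 293T cells (beta-lactamase reporter) given compound plus chenodeoxycholic acid (50 uM final), 16 h at 37C. LiveBLAzer B/G FRET substrate added for 2 h at room temperature; fluorescence read.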

[14] = qHTS assay to identify small molecule antagonists of the vitamin D receptor (VDR) signaling pathway - cell viability counter screen (AID 743225)
In short: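 In this counter screen, VDR-bla HEK 293T cells receive test compound plus 3 nM final calcitriol for 16 h at 37C. Room-temperature steps of 2 h with the beta-lactamase substrate, then 30 min with CellTiter-Glo, precede the luminescence read.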

[15] = target: Peroxisome proliferator-activated receptor delta (Homo sapiens) (UniProt Q03181); assay: qHTS assay to identify small molecule agonists of the peroxisome proliferator-activated receptor delta (PPARd) signaling pathway (AID 743212; calls by dose curve; further: on the % scale 0 is the no-effect control and ±100 the full control effect)
In short: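 Quantitative high-throughput agonist screen in a HEK293H beta-lactamase reporter line under UAS control. Compounds in DMSO, at 37 C. Fluorescence read after 2 h with FRET substrate at room temperature.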

[16] = target: Bile acid receptor (Homo sapiens) (UniProt Q96RI1); assay: qHTS assay to identify small molecule agonists of the farnesoid-X-receptor (FXR) signaling pathway (AID 743220; active means well fitted activation curve with a large enough effect in the signal ratio in the repeat runs, not every such curve was filed as active; the % refers to the signal ratio; further: on the % scale 0 is the no-effect control and ±100 the full control effect)
In short: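 Beta-lactamase reporter under UAS control in GeneBLAzer FXR HEK 293T cells (5000/well) measured with LiveBLAzer FRET substrate after 2 h at room temperature. Compound exposure lasted 16 h at 37C.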

[17] = qHTS assay to identify small molecule agonists of the AP-1 signaling pathway (AID 1159526; calls by dose curve; further: on the % scale 0 is the no-effect control and ±100 the full control effect)
[18] = target: Retinoic acid receptor RXR-alpha (Homo sapiens) (UniProt P19793); assay: qHTS assay to identify small molecule agonists of the RXR signaling pathway (AID 1159527; calls by dose curve; further: on the % scale 0 is the no-effect control and ±100 the full control effect; nearly all actives have a fitted effect of over 35% in size)
In short: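 Fluorescence ratio readout (460 vs 530 nm) from GeneBLAzer RXR-alpha HEK 293T cells after 16 hr compound treatment; cells seeded 5 hr beforehand in low-serum, charcoal-stripped medium.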

[19] = target: Vitamin D3 receptor (Homo sapiens) (UniProt P11473); assay: qHTS assay to identify small molecule antagonists of the vitamin D receptor (VDR) signaling pathway (AID 743223; active means well fitted inhibition curve with a large enough effect in the signal ratio in the repeat runs, not every such curve was filed as active; the % refers to the signal ratio; further: on the % scale 0 is the no-effect control and ±100 the full control effect)
In short: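 Beta-lactamase activity in VDR-bla cells is measured by FRET substrate fluorescence (2 h, room temperature) after cells spend 16 h at 37C with test compound and 3 nM final 1alpha,25-dihydroxyvitamin D3.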

Chain of Vitamin D3 receptor (Homo sapiens) (P11473 whole entry, looked up): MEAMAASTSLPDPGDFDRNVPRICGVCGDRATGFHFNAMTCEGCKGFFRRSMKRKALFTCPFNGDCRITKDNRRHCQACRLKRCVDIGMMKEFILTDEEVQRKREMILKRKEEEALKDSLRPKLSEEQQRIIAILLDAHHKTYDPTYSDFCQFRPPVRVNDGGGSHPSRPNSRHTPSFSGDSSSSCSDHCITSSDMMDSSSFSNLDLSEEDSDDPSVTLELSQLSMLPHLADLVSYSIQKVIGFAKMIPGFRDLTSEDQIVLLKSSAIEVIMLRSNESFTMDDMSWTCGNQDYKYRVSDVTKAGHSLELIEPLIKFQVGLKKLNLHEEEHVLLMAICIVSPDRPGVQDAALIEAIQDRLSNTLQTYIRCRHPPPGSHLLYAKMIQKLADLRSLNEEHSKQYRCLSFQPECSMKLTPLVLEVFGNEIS
Chain of Retinoic acid receptor RXR-alpha (Homo sapiens) (P19793 whole entry, looked up): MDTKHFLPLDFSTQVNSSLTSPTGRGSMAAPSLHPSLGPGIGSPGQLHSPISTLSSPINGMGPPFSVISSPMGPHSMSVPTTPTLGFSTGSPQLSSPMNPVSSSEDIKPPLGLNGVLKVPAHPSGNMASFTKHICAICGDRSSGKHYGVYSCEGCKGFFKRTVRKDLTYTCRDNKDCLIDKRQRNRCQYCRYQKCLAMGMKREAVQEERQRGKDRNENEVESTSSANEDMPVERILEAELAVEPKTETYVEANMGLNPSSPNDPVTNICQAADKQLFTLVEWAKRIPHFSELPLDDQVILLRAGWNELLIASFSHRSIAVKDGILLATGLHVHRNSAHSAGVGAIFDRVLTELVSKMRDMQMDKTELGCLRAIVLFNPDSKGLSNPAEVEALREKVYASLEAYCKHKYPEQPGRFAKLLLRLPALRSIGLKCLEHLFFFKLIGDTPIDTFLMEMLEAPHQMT
Chain of Bile acid receptor (Homo sapiens) (Q96RI1 whole entry, looked up): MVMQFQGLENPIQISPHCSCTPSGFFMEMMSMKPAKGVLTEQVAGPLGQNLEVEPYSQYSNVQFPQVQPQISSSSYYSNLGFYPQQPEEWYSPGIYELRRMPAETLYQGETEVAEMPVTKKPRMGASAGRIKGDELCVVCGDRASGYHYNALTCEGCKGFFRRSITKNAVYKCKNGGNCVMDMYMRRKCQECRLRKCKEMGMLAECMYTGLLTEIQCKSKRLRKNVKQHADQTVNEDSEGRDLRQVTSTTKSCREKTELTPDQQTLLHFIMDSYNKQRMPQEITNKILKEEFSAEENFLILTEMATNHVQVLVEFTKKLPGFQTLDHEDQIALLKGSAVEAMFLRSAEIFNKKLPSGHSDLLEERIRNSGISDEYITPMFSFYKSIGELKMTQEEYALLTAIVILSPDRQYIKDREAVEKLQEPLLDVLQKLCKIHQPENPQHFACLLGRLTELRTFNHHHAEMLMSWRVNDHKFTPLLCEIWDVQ
Chain of Peroxisome proliferator-activated receptor delta (Homo sapiens) (Q03181 whole entry, looked up): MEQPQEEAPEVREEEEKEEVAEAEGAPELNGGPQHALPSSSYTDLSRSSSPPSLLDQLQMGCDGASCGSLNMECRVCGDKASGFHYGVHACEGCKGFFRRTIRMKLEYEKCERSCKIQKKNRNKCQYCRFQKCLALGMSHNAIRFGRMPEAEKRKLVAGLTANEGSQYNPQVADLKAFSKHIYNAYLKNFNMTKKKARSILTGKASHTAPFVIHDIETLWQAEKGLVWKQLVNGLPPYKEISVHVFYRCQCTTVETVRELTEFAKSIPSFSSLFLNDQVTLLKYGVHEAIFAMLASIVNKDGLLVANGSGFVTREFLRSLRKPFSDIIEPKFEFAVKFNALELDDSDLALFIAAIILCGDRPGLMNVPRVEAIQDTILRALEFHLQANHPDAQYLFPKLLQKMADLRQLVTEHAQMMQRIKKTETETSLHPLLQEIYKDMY

CNCCC(Oc1ccc(C(F)(F)F)cc1)c1ccccc1 (stereo unspecified)
active: Potency [1] 27.2 µM and 29.8 µM | Potency [2] 17.2 µM and 21.1 µM | Potency [3] 21.6 µM | Potency [4] 48.4 µM
inactive: Potency [5] | outcome [7] | Potency [8] | Potency [9] | Potency [10]
48.4 µM (active) and inactive: Potency [6]

O=Nc1ccc(Nc2ccccc2)cc1
active: Potency [1] 43.9 µM and 38.9 µM | Potency [2] 49 µM | Potency [11] 30.9 µM | Potency [3] 55.3 µM and 54.9 µM | Potency [4] 39.1 µM | Potency [6] 17.5 µM and 49 µM | Potency [9] 19.4 µM and 15.4 µM | Potency [12] 7.74 µM and 10.9 µM
inactive: Potency [5] | outcome [7] | Potency [10]

C=CC(=O)OCCCCCCOC(=O)C=C
inactive: Potency [2] | Potency [13] | Potency [3] | Potency [4] | Potency [14] | outcome [7] | Potency [8] | Potency [9] | Potency [10]
44.2 µM (active) and inactive: Potency [6]
active: Potency [1] 49.6 µM

Cc1cc(C(C)(C)C)c(O)c(C(C)(C)C)c1
43.8 µM (active) and inactive: Potency [1]
inactive: Potency [15] | Potency [2] | Potency [11] | Potency [13] | Potency [3] | Potency [16] | Potency [4] | Potency [6] | Potency [14] | outcome [7] | Potency [8] | Potency [9] | Potency [10] | Potency [17]

NC(Cc1ccc(Cl)cc1)C(=O)O (stereo unspecified)
inactive: activity change, negative = cytotoxicity [1] 4.79% [at 0.55 µM] | activation [15] 2.85% [at 0.55 µM] | viability change, negative = cytotoxic [2] 1.71% [at 0.575 µM] | ratio activity, negative = inhibition [11] 5.74% [at 0.575 µM] | activity change, negative = inhibition [13] 10.5% [at 0.55 µM] | viability change, negative = cytotoxic [3] 0.639% [at 0.55 µM] | activation [16] 2.17% [at 0.55 µM] | activity change, negative = cytotoxicity [4] 5.76% [at 0.55 µM] | activation [5] 0.21% [at 0.554 µM] | activity change, negative = cytotoxicity [6] 2.72% [at 0.55 µM] | viability change, negative = cytotoxic [14] -8.18% [at 0.628 µM] | activation [7] 2.37% [at 0.628 µM] | activity change, negative = cytotoxicity [8] 3.91% [at 0.628 µM] | activity, negative = cytotoxicity [9] 3.35% [at 0.349 µM] | activity change, negative = inhibition [12] 14.9% [at 0.35 µM] | viability change, negative = cytotoxic [10] -2.41% [at 0.29 µM] | activation [17] -0.248% [at 0.29 µM] | activation [18] -0.301% [at 0.29 µM]

CCCCCCCCCCCCCCCCCl
inactive: Potency [1] | Potency [2] | Potency [3] | Potency [4] | Potency [5] | Potency [19] | Potency [6] | outcome [7] | Potency [8] | activity, negative = cytotoxicity [9] 5.98% [at 19 µM] | activity change, negative = inhibition [12] 19.2% [at 19 µM] | viability change, negative = cytotoxic [10] -12.8% [at 15.8 µM] | activation [17] -1.11% [at 15.8 µM] | activation [18] 0.473% [at 15.8 µM]

O=C(Cl)c1cccc(C(=O)Cl)c1
inactive: Potency [1] | Potency [15] | Potency [2] | Potency [11] | Potency [3] | Potency [4] | Potency [5] | Potency [19] | Potency [6] | Potency [14] | outcome [7] | Potency [8] | Potency [9] | Potency [12] | Potency [10] | Potency [17] | Potency [18]
